Reference: publication PMC8384837, “Expanding the binding specificity for RNA recognition by a PUF domain”
Positions count from the first letter of the chain named.

What was measured:
Assay in all cases: yeast three-hybrid, YBZ-1, SC-Leu-His + 0.5 mM 3-AT, 4 days
Conditions in all cases: tags: N-Gal4 AD-HA kept; label: inside an RPR1-promoter hybrid RNA with tandem MS2 sites; ssRNA
PUM1 PUF domain R5-WHG = PUM1 PUF domain R5-WHG (Homo sapiens, UniProt Q14671 828-1176, C1007W;R1008H;Q1011G)
Outline: (§1)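 The interaction score is the logarithmic change in variant frequency from input to selection. It uses log2, with a pseudocount of 1 for absent variants, and frequencies came from PCR-amplified, Illumina-sequenced repeat regions. The libraries were Pumilio-1 PUF domains randomized at the three base-contacting residues per repeat, co-expressed with matching RNA elements in strain YBZ-1 (LexA–MS2 coat fusion, HIS3 reporter). Plating lasted four days on SC-Leu (input) or SC-Leu-His + 0.5 mM 3-AT (selection).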

PUM1 PUF domain R6-LWS = molecular target: T1, PUM1 PUF domain R6-LWS (Homo sapiens, UniProt Q14671 828-1176, N1043L;Y1044W;Q1047S)
T1 sequence: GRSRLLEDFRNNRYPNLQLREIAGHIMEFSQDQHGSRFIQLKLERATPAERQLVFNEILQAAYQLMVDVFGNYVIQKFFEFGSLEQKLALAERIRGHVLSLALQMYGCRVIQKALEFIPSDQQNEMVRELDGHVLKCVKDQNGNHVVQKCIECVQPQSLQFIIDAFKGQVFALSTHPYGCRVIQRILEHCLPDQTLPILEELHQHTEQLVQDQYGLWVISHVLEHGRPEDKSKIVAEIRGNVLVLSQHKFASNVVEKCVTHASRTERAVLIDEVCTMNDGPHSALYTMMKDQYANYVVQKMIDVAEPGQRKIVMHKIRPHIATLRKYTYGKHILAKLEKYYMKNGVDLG
Outline: as §1

PUM1 PUF domain R3-GRA = PUM1 PUF domain R3-GRA (Homo sapiens, UniProt Q14671 828-1176, C935G;Q939A)
Outline: as §1

PUM1 PUF domain R8-NYP = PUM1 PUF domain R8-NYP (Homo sapiens, UniProt Q14671 828-1176, Q1126P)
Outline: as §1

PUM1 PUF domain R5-GRH = PUM1 PUF domain R5-GRH (Homo sapiens, UniProt Q14671 828-1176, C1007G;Q1011H)
Outline: as §1

PUM1 PUF domain R6-MFR = molecular target: T2, PUM1 PUF domain R6-MFR (Homo sapiens, UniProt Q14671 828-1176, N1043M;Y1044F;Q1047R)
T2 sequence: T1 sequence with L216M, W217F, S220R
Outline: as §1

PUM1 PUF domain R6-NYL = molecular target: T3, PUM1 PUF domain R6-NYL (Homo sapiens, UniProt Q14671 828-1176, Q1047L)
T3 sequence: T1 sequence with L216N, W217Y, S220L
Outline: as §1

PUM1 PUF domain R8-CHK = PUM1 PUF domain R8-CHK (Homo sapiens, UniProt Q14671 828-1176, N1122C;Y1123H;Q1126K)
Outline: as §1

PUM1 PUF domain R5-DIR = PUM1 PUF domain R5-DIR (Homo sapiens, UniProt Q14671 828-1176, C1007D;R1008I;Q1011R)
Outline: as §1

PUM1 PUF domain R3-RCA = PUM1 PUF domain R3-RCA (Homo sapiens, UniProt Q14671 828-1176, C935R;R936C;Q939A)
Outline: as §1

## GGCUAGAACUAGUGGAUCCCCCGGCGCCCGGCGGCUCGAGCCCGGGUAAGUGUGAAUAGUCUGCAUGCCGCCGGGCGCCAUGCCUGCAGGUCGACUCUAGAAAACAUG
PUM1 PUF domain R5-WHG
  binding signal: 2.58 log2 enrichment (interaction score)

## GGCUAGAACUAGUGGAUCCCCCGGCGCCCGGCGGCUCGAGCCCGGGUAAGUGAAAAUAGUCUGCAUGCCGCCGGGCGCCAUGCCUGCAGGUCGACUCUAGAAAACAUG
PUM1 PUF domain R6-LWS
  binding signal: 4.85 log2 enrichment (interaction score)

## GGCUAGAACUAGUGGAUCCCCCGGCGCCCGGCGGCUCGAGCCCGGGUAAGUGUAAAUAGUCUGCAUGCCGCCGGGCGCCAUGCCUGCAGGUCGACUCUAGAAAACAUG
PUM1 PUF domain R3-GRA
  binding signal: 2.35 log2 enrichment (interaction score)
PUM1 PUF domain R8-NYP
  binding signal: 3.16 log2 enrichment (interaction score)
PUM1 PUF domain R5-GRH
  binding signal: 3.97 log2 enrichment (interaction score)
PUM1 PUF domain R6-MFR
  binding signal: 6.1 log2 enrichment (interaction score)
PUM1 PUF domain R6-NYL
  binding signal: 5.52 log2 enrichment (interaction score)
PUM1 PUF domain R6-LWS
  binding signal: 6 log2 enrichment (interaction score)

## GGCUAGAACUAGUGGAUCCCCCGGCGCCCGGCGGCUCGAGCCCGGGUAAGCGUAAAUAGUCUGCAUGCCGCCGGGCGCCAUGCCUGCAGGUCGACUCUAGAAAACAUG
PUM1 PUF domain R8-CHK
  binding signal: 3.49 log2 enrichment (interaction score)

## GGCUAGAACUAGUGGAUCCCCCGGCGCCCGGCGGCUCGAGCCCGGGUAAGUGUCAAUAGUCUGCAUGCCGCCGGGCGCCAUGCCUGCAGGUCGACUCUAGAAAACAUG
PUM1 PUF domain R5-WHG
  binding signal: 2.14 log2 enrichment (interaction score)
PUM1 PUF domain R5-GRH
  binding signal: 2.47 log2 enrichment (interaction score)
PUM1 PUF domain R5-DIR
  binding signal: 3.11 log2 enrichment (interaction score)

## GGCUAGAACUAGUGGAUCCCCCGGCGCCCGGCGGCUCGAGCCCGGGUAAGUGUAAUUAGUCUGCAUGCCGCCGGGCGCCAUGCCUGCAGGUCGACUCUAGAAAACAUG
PUM1 PUF domain R3-GRA
  binding signal: 0.97 log2 enrichment (interaction score)
PUM1 PUF domain R3-RCA
  binding signal: 3.42 log2 enrichment (interaction score)

## GGCUAGAACUAGUGGAUCCCCCGGCGCCCGGCGGCUCGAGCCCGGGUAAGUGUUAAUAGUCUGCAUGCCGCCGGGCGCCAUGCCUGCAGGUCGACUCUAGAAAACAUG
PUM1 PUF domain R5-WHG
  binding signal: 4.56 log2 enrichment (interaction score)
PUM1 PUF domain R5-GRH
  binding signal: 4.85 log2 enrichment (interaction score)

## GGCUAGAACUAGUGGAUCCCCCGGCGCCCGGCGGCUCGAGCCCGGGUAAGUGUAAGUAGUCUGCAUGCCGCCGGGCGCCAUGCCUGCAGGUCGACUCUAGAAAACAUG
PUM1 PUF domain R3-GRA
  binding signal: 1.12 log2 enrichment (interaction score)
